Source: PubChem BioAssay
KDM4E inh = qHTS Assay for Inhibitors of Human Jumonji Domain Containing 2E (JMJD2E); JMJD2E catalytic domain, FDH-coupled NADH fluorescence (FDH is formaldehyde dehydrogenase); Lysine-specific demethylase 4E (Homo sapiens), B2RXH2; 1.6% of 230,000 active; Potency, µM (highest dose often 57.1 µM), actives largely listed as inhibitors; AID 2147, 2009; active = well fitted inhibition curve with a large enough effect, not every such curve was filed as active; inconclusive = small, poorly fitted or top-dose-only effect, or another doubt; inactive = no such curve, though single readings can be large or run the other way; note: nearly all actives have a fitted effect of over 50% in size
Target sequence (B2RXH2 1-337 limits assumed): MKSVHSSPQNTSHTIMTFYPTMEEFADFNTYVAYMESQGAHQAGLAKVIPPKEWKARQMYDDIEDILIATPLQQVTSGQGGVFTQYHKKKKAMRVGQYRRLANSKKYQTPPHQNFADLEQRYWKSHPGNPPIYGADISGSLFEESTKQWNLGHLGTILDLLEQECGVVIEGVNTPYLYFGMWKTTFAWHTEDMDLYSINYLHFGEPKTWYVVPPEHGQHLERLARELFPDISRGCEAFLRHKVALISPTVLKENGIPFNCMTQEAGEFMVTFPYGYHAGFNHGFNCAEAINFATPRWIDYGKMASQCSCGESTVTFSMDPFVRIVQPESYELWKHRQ
GoLoco inh red = qHTS Assay for Inhibitors of RGS12 GoLoco Motif Activity (Red Fluorophore). Guanine nucleotide-binding protein G(i) subunit alpha-1 (Homo sapiens), P63096. Gai1:RGS12 GoLoco peptide FP, rhodamine, 10 min. Potency, µM (highest dose often 61.6 µM), hits mostly inhibitors. 0.44% of 230,000 active. AID 880, 2007; active = well fitted inhibition curve with a large enough effect, not every such curve was filed as active; inactive = no such curve, though single readings can be large or run the other way; note: nearly all actives have a fitted effect of over 30% in size
Tau fluor counter = Counterscreen qHTS for Inhibitors of Tau Fibril Formation, Fluorescence Polarization. AID 1463, 2008. Potency, µM (titrated, usually from 57.7 µM). tau K18 P301L Alexa594 fluorescence, heparin fibrillization. 0.93% of 280,000 active; note: nearly all actives have a fitted effect of over 55% in size
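Human tau K18 P301L (15 uM unlabeled, 0.24 uM Alexa 594-labeled) in 100 mM sodium acetate pH 7 with 20 uM heparin, 6 hr at 37 C. ThT 30 uM added, 1 hr ambient; Alexa 594 FP and total fluorescence read at 555/632 nm.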
Tau FP inhib = qHTS for Inhibitors of Tau Fibril Formation, Fluorescence Polarization; Microtubule-associated protein tau (Homo sapiens), P10636; K18 P301L tau heparin fibrillization, Alexa594 FP, 6 h; Potency, µM (highest dose often 57.7 µM), hits mostly inhibitors; 0.39% of 280,000 active; note: nearly all actives have a fitted effect of over 55% in size
Target sequence (P10636 561-689 P618L limits assumed): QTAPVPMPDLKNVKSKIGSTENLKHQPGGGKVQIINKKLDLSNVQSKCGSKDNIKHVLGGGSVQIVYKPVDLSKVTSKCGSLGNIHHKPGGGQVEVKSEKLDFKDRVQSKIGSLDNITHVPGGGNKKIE
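Recombinant K18 P301L […], labeled with Alexa 594 at 0.24 uM over 15 uM unlabeled; heparin inducer 20 uM final; 37 C, 6 hr; FP endpoint.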
Tau fibril ThT = qHTS for Inhibitors of Tau Fibril Formation, Thioflavin T Binding; Microtubule-associated protein tau (Homo sapiens), P10636; recombinant tau K18 P301L, heparin-induced fibrillization, ThT fluorescence; Potency, µM (top dose mostly 57.4 µM), usual class: inhibitors; 2.1% of 270,000 active; note: nearly all actives have a fitted effect of over 55% in size
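ThT emission at 510 nm, taken 1 hr after adding 30 uM dye, quantifies aggregates formed when 20 uM heparin acts on human tau K18 P301L for 6 hr at 37 C.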
Of the large screens only hits and unclear results are named; the others gave an inactive call; ! = not active in a repeat; [ ] = dose if it differs, or a comment. Most compounds without a hit are left out; they make up all but 3.4% or so of the library. Unless noted, calls come from the whole dose curve; as a rule, active = well fitted curve in the direction sought with a large enough effect; inconclusive = small, poorly fitted or top-dose-only effect, or another doubt; inactive = no such curve, though single readings can be large; an effect the other way counts as inactive or inconclusive.

CCc1ccc(-c2csc3[n+]2CCN3C(C)=O)cc1	Tau FP inhib inconclusive, Tau fibril ThT 25µM
Cn1cccc1-c1cc(C(=O)N/N=C/c2cccc(O)c2)[nH]n1	Tau fibril ThT inconclusive
O=C(NCC(c1ccc2c(c1)OCO2)N1CCOCC1)c1cccc(Cl)c1 (centres undefined)	none (no result: KDM4E inh, GoLoco inh red)
Cc1cc(C)nc(/N=c2/ssnc2Cl)c1	Tau FP inhib 8.9µM, Tau fibril ThT 4µM
COc1ccccc1CCNC(=O)C(=O)NCC(c1ccc2c(c1)OCO2)N1CCOCC1 (centres undefined)	none (no result: KDM4E inh, GoLoco inh red)
CCOc1ccc(NC(=O)C2CCN(C(=O)N3CC(C)Oc4ccc(Cl)cc43)CC2)cc1 (centres undefined)	Tau fluor counter inconclusive, Tau fibril ThT inconclusive (no result: KDM4E inh, GoLoco inh red)
Cc1nc(S/C(=C/c2ccc(-c3cc(Cl)ccc3C)o2)C(=O)O)n[nH]1	KDM4E inh 5µM, Tau fibril ThT 11µM
O=[N+]([O-])c1ccc(/C([O-])=C(/C(=S)NCc2ccco2)[n+]2ccccc2)cc1	KDM4E inh 14µM, Tau FP inhib inconclusive, Tau fibril ThT 25µM
O=C(CNc1cccc(C(F)(F)F)c1)N/N=C/c1cn(-c2ccccc2)nc1-c1ccccc1	Tau fluor counter inconclusive, Tau FP inhib 8.9µM
Cc1ccc(C(=O)Nc2nnc(SCc3cc(=O)c4c(C)ccc(C)c4[nH]3)s2)cc1	none (no result: KDM4E inh, GoLoco inh red)
O=S(=O)(c1ccc(Cl)cc1)c1nc(-c2cccs2)oc1SCc1ccccc1F	Tau fluor counter inconclusive (no result: KDM4E inh, GoLoco inh red)
CC(C)Oc1cc(NC(=O)CSCC(=O)Nc2cccc(C(F)(F)F)c2)c(Cl)cc1Cl	Tau fluor counter inconclusive, Tau FP inhib 35µM
Cc1ccccc1Nc1nc(-c2sc(NC(=O)c3cccc(Cl)c3)nc2C)cs1	KDM4E inh inconclusive, Tau fluor counter inconclusive, Tau fibril ThT inconclusive
O=[N+]([O-])c1cc(-c2ccc(/C=N/c3nc4ccccn4c3-c3ccco3)o2)ccc1Cl	KDM4E inh inconclusive, Tau fluor counter 25µM[quencher], Tau FP inhib inconclusive, Tau fibril ThT 11µM
CC1(OC(=O)CCc2ccccc2)C(=O)C=C2C=C(c3ccsc3)OC=C2C1=O (centres undefined)	Tau FP inhib inconclusive, Tau fibril ThT 25µM
COC(=O)CN1C(=O)C(C)(C)c2cc(S(=O)(=O)Nc3ccc(C(C)C)cc3)ccc21	none (no result: KDM4E inh, GoLoco inh red)
Oc1ccc(-c2cnns2)c(O)c1	GoLoco inh red 1.3µM, Tau fibril ThT inconclusive
COC(=O)c1sc(NC(=O)c2ccc(Cn3cc(Cl)cn3)o2)c(C#N)c1C	KDM4E inh inconclusive, Tau fluor counter inconclusive, Tau FP inhib inconclusive, Tau fibril ThT 25µM
Cc1ccc(C(c2c(C)nn(-c3ccccc3)c2N)c2c(C)nn(-c3ccccc3)c2N)cc1	Tau fibril ThT inconclusive
COc1cc(Nc2ncc3c(n2)CCN(Cc2cc(F)cc(F)c2)C3)cc(OC)c1	none (no result: KDM4E inh, GoLoco inh red)
CC1(OC(=O)CCc2ccccc2)C(=O)C=C2C=C(c3ccc(C#N)cc3)N(c3ccccc3)C=C2C1=O (centres undefined)	KDM4E inh 11µM, Tau FP inhib inconclusive, Tau fibril ThT 13µM!
CNc1ccc(Br)cc(C(=O)/C=C/c2cccc(OC)c2)c1=O	KDM4E inh inconclusive, Tau fluor counter inconclusive, Tau fibril ThT 11µM
CCC(=O)N1CCN(c2ccc(NC(=O)c3cc4ccccc4o3)cc2)CC1	Tau fluor counter inconclusive, Tau fibril ThT 2.8µM
COc1ccc(-n2c(C)cc(/C=N/Nc3nnc(C)n3N)c2C)cc1	KDM4E inh inconclusive, Tau FP inhib inconclusive, Tau fibril ThT 28µM
COc1ccc(CCNC(=O)c2cc3sccc3n2Cc2ccc(Cl)cc2)cc1OC	Tau fluor counter inconclusive (no result: KDM4E inh, GoLoco inh red)
COc1ccc(/C=N/NC(=O)Cc2csc(Nc3cccc(C(F)(F)F)c3)n2)c(OC)c1	Tau fluor counter inconclusive
COC(=O)c1cc(OC)c(OC)cc1NCC(=O)Nc1ccc(OC)c(OC)c1	KDM4E inh inconclusive
O=C(OCn1ncc(Cl)c(Cl)c1=O)c1ccccc1Cl	Tau fibril ThT 14µM
O=C(Nc1ccccc1-c1nc2ccccc2s1)c1ccc(F)cc1	none (no result: KDM4E inh, GoLoco inh red)
Cn1cccc1/C=C1\SC(=S)N(Nc2ccccc2)C1=O	Tau fluor counter inconclusive, Tau fibril ThT 3.5µM
CCc1cc([N+](=O)[O-])cc(CC)c1N	none
Clc1ccc(Nc2nc(-c3cccnc3)cs2)cc1	Tau fluor counter inconclusive, Tau fibril ThT inconclusive
CCN(CC)c1ccc(/C=N/NC(=O)c2c[nH]c3ccccc23)cc1	Tau fluor counter 13µM[quencher], Tau fibril ThT 5µM
COCCNC(=O)CSc1nc(-c2ccc(F)cc2)[nH]c1-c1ccc(Cl)cc1	Tau fluor counter inconclusive, Tau FP inhib inconclusive (no result: KDM4E inh, GoLoco inh red)
COC(=O)c1c(NC(=O)COC(=O)c2ccccc2O)sc2c1CCCCC2	KDM4E inh inconclusive, Tau fibril ThT inconclusive
Cc1cc(C)cc(NC(=O)Nc2cc(S(=O)(=O)N(C)C)ccc2C)c1	Tau fluor counter 16µM[quencher], Tau FP inhib inconclusive
N#C/C(=C\c1coc2ccc(O)cc2c1=O)C(=O)Nc1nc2ccccc2s1	KDM4E inh inconclusive, Tau fluor counter 28µM[quencher], Tau FP inhib inconclusive, Tau fibril ThT 18µM
Cc1ccc(N2NC(=O)/C(=C/c3ccc(-c4ccc(Cl)c(C(=O)O)c4)o3)C2=O)cc1	Tau fluor counter inconclusive, Tau fibril ThT inconclusive
CCCc1n(CC(O)COCc2ccccc2)c2ccccc2[n+]1C (centres undefined)	none
Cc1ccc(Cl)cc1N1CCN(C(=O)c2cn(C)c3ccc(S(=O)(=O)N4CCC(C)CC4)cc3c2=O)CC1	none (no result: KDM4E inh, GoLoco inh red)
Cc1cccc(OCCCC(=O)Nc2ccc(Br)cc2)c1	none
COc1ccc(Sc2ccc(/C=C3\C(=O)NN(c4ccccc4)C3=O)o2)cc1	Tau fluor counter inconclusive, Tau FP inhib inconclusive, Tau fibril ThT 10µM
COc1ccc(NC(=O)c2ccc(-c3ccccc3C(F)(F)F)o2)cc1	Tau fluor counter 25µM[quencher], Tau fibril ThT 25µM
CSc1ccc(C2C(C#N)=C(N)Oc3c2ccc(=O)c2c(C)oc(C)c32)cc1 (centres undefined)	KDM4E inh inconclusive, Tau fluor counter inconclusive, Tau FP inhib inconclusive, Tau fibril ThT 25µM
Cc1nn(-c2ccccc2)c(N)c1N=Nc1ccc(Cl)cc1	Tau fluor counter inconclusive, Tau fibril ThT 7.9µM
CCc1ccc(NC(=O)C(=O)NCC(c2cccnc2)N2CCN(Cc3ccccc3)CC2)cc1 (centres undefined)	none (no result: KDM4E inh, GoLoco inh red)
CC(=O)N1CC[n+]2c(-c3ccc(Cl)cc3)csc21	Tau FP inhib inconclusive, Tau fibril ThT 28µM
CCOC(=O)N1CCN(c2cc(N)c([N+](=O)[O-])cc2F)CC1	Tau fibril ThT 4.5µM
Cc1ccc(NS(=O)(=O)c2ccc(Br)s2)nc1	Tau FP inhib inconclusive, Tau fibril ThT 28µM
COc1cc(/C=N/NC(=O)c2ccncc2)ccc1Oc1ccc([N+](=O)[O-])cn1	KDM4E inh inconclusive
CC(=O)Nc1ccc(C(=O)OCC(=O)Nc2ccccc2Sc2ccccc2)cc1	Tau fluor counter inconclusive, Tau FP inhib inconclusive, Tau fibril ThT inconclusive
Cc1ccc(-c2nc(SCC(=O)NCC3CCCO3)c(-c3ccc(Cl)cc3)[nH]2)cc1 (centres undefined)	KDM4E inh inconclusive, Tau fluor counter inconclusive
